Each structure is given as a SMILES string. Inconclusive results are not listed. A call without a number means that no potency is given here. The source made the active and inactive calls. Calls follow the shape of the dose curve; as a rule, active = well fitted inhibition curve with a large enough effect; inconclusive = small, poorly fitted or top-dose-only effect; inactive = flat fitted curve, though single readings scatter.

Results on 40 molecules are retold here after PubChem BioAssay (NCATS).
Potency is read from the fitted curve at half-maximal effect.

In this assay the test system is DFO2036. Description: qHTS profiling for inhibitors of Plasmodium falciparum proliferation (AID 504749). Also: nearly all actives have a fitted effect of over 60% in size. Conditions: P. falciparum in erythrocytes, SYBR Green DNA, 72 h; series mostly up to 28.7 µM. The text has this: NIH National Institute of Allergy and Infectious Diseases [NIAID] NIH Chemical Genomics Center [NCGC] MLPCN Grant: None Assay Provider: Xinzhuan Su, NIAID NCGC Assay Overview: Plasmodium falciparum is a virulent malarial parasite that kills 1-2 million people worldwide each year. Transmitted by mosquitoes, the sporozoite form of the parasite enters the blood stream to infect hepatocytes, where they become merozoites that infect red blood cells (erythrocytes). Within erythrocytes, merozoites begin a […] cycle of growth and division, after which the parasite is released to infect new red blood cells. Gametocytes, which form within erythrocytes as well, circulate in the bloodstream and are ingested by the mosquito, thereby completing the life cycle. To profile malarial isolates for differential chemical responses and to identify inhibitors of malarial growth, an assay that measures P. falciparum growth and replication within erythrocytes was employed. This assay uses a DNA binding fluorescent dye (SYBR Green) to detect parasite DNA following cell lysis. Because mature erythrocytes lack DNA, only Plasmodium-derived DNA is detected.
NCGC Assay Protocol Summary: The SYBR Green viability assay was adapted from a method described previously (Plouffe et al., 2008). For screening 3 ul culture medium was dispensed into 1536 well black clear bottom plates (Aurora Biotechnologies) using a Multidrop Combi (Thermo Fisher Scientific Inc.), 23 nL compounds in DMSO were added by a pin tool (Kalypsys), and 5 ul of erythrocytes infected with P. falciparum (0.3% parasitemia, 2.5% hematocrit final concentration) were added. The plates were incubated at 37 C in a humidified incubator in 5% CO2 for 72 h, and 2 ul lysis buffer (20 mM Tris HCl, 10 mM EDTA, 0.16% saponin, 1.6% triton X, 10X SYBR Green I supplied as 10,000X […] by Invitrogen) was added to each well. The plates were mixed for 25 sec with gentle shaking and incubated overnight at room temperature in the dark. The following morning, fluorescence intensity at 485(14) nm excitation and 535(25) nm emission wavelengths was measured on an EnVision (Perkin Elmer) plate reader. Plate reads were normalized relative to the control inhibitor (0.29 uM artemisinin) and vehicle (DMSO) wells present on each plate and then corrected by an algorithm using vehicle-only control plates at the beginning and end of the compound plate stack.
With `O=C1[C@@H]2C[C@@H]3C[C@H]1C[C@@](O)(C3)C2`, the Potency result is “inactive”.
Next, `CNC(=O)C(N)CSC(C)C1=C(C)c2cc3[n-]c(cc4nc(cc5[n-]c(cc1n2)c(C)c5CCC(=O)O)C(CCC(=O)O)=C4C)c(C)c3C(C)SCC(N)C(=O)NC.[Fe+2]` (stereo not given): “inactive”.
Next, `CC(=O)OCC(=O)[C@@]1(O)CCC2C3C[C@H](C)C4=CC(=O)C=CC4(C)C3C(O)CC21C` (stereo not given in full): “inactive”; `COC1CC2CCC(C)[C@](O)(O2)C(=O)C(=O)N2CCCCC2C(=O)OC(C(C)CC2CCC(O)C(OC)C2)CC(=O)C(C)/C=C(/C)C(O)C(OC)C(=O)C(C)CC(C)C=CC=C/C=C\1C` (stereo not given in full): 1410 nM (active).
In the case of `CCCCC/C(C=O)=C/c1ccccc1`, the Potency result is “inactive”.
For the molecule `CC1C(=O)C(=O)C=CN1C` (stereo not given), the Potency entry was “inactive”.
Next, `CC1CCC(C(C)C)C(O)C1` (stereo not given): “inactive”.
For `Nc1nc(/C(=C/CC(=O)O)C(=O)NC2C(=O)N3C(C(=O)O)=CCSC23)cs1` (stereo not given), the Potency entry is “inactive”.
As for `Cn1cc(C(=O)[C@@H]2CCc3[nH]cnc3C2)c2ccccc21`, the Potency entry is “inactive”.
Next, `CO[C@H]1C[C@@H]2CC[C@@H](C)[C@@](O)(O2)C(=O)C(=O)N2CCCC[C@H]2C(=O)O[C@H]([C@H](C)C[C@@H]2CC[C@@H](O)[C@H](OC)C2)CC(=O)[C@H](C)/C=C(\C)[C@@H](O)[C@@H](OC)C(=O)[C@H](C)C[C@H](C)/C=C/C=C/C=C/1C`: 1780 nM (active); `Nc1nc(F)nc2c1ncn2[C@@H]1O[C@H](CO)[C@@H](O)[C@H]1O`: “inactive”.
As for `COc1ccc2cc1Oc1cc3c(cc1OC)CC[N+](C)(C)C3Cc1ccc(cc1)Oc1c(OC)c(OC)cc3c1C(C2)[N+](C)(C)CC3` (stereo not given), the Potency result was “inactive”.
For `CNC1C(O)C(OC2C(NC(=O)C(O)CN)CC(N)C(OC3OC(CN)C(O)C(O)C3O)C2O)OCC1(C)O` (stereo not given), the Potency result is “inactive”.
Regarding `Cc1ccc(S(=O)(=O)NC(=O)NC(C)Cc2ccccc2)cc1` (stereo not given), the Potency entry was “inactive”.
With `O=C(O)C(O)c1ccccc1` (stereo not given), the Potency result is “inactive”.
In the case of `CC1(C)CC1C(=O)N/C(=C/CCCCSCC(N)C(=O)O)C(=O)O` (stereo not given), the Potency result was “inactive”.
Next, `CC(=O)NC[C@@H]1CN(c2ccc(N3CCOCC3)c(F)c2)C(=O)O1`: “inactive”; `CC(=O)OC1C([N+]2(C)CCCCC2)C[C@H]2C3CC[C@H]4C[C@H](OC(C)=O)C([N+]5(C)CCCCC5)CC4(C)C3CCC12C` (stereo not given in full): “inactive”.
Next, `Cc1c(C)c2c(c(C)c1O)CCC(C)(CCCC(C)CCCC(C)CCCC(C)C)O2` (stereo not given): “inactive”; `CCN(CC)CC(=O)Nc1c(C)cc(C)cc1C`: “inactive”.
Next, `CC(C)(C)NC[C@H](O)CSc1nc(-c2ccc(C(N)=O)s2)cs1`: “inactive”.
With `CC1OC(OC2C(O)CC(OC3C(O)CC(OC4CCC5(C)C(CCC6C5CCC5(C)C(C7=CC(=O)OC7)CCC65O)C4)OC3C)OC2C)CC(O)C1O` (stereo not given), the Potency entry was “inactive”.
Next, `NC(=O)c1ncn(C2OC(CO)C(O)C2O)c1N` (stereo not given): “inactive”.
Next, `O=C(O)Cc1sc(-c2ccc(Cl)cc2)nc1-c1ccccc1`: “inactive”; `COC(c1ccccc1)(c1ccccc1)C(Oc1nc(C)cc(C)n1)C(=O)O` (stereo not given): “inactive”.
Consider `CC(C)C(=O)OCC(=O)[C@@]12OC(C3CCCCC3)O[C@@H]1CC1C3CCC4=CC(=O)C=C[C@]4(C)C3[C@@H](O)C[C@@]12C` (stereo not given in full), for which the Potency was 501 nM (active).
As for `C[C@H]1OC(OC2C(O)[C@@H](O)C(OC3C(O)[C@@H](O)C(O)O[C@@H]3CO)O[C@@H]2CO)[C@H](O)C(O)C1N[C@H]1C=C(CO)[C@@H](O)[C@H](O)C1O` (stereo not given in full), the Potency result is “inactive”.
Next, `C=NC(C(=O)NC1C(=O)N2C1SC(C)(C)C2C(=O)O)c1ccccc1` (stereo not given): “inactive”; `CC[C@@]1(O)CC2CN(CCc3c([nH]c4ccccc34)[C@](C(=O)OC)(c3cc4c(cc3OC)N(C)C3[C@@](O)(C(=O)OC)C(OC(C)=O)[C@]5(CC)C=CCN6CC[C@@]43C65)C2)C1` (stereo not given in full): 891 nM (active); `CCCSS/C(CCO)=C(/C)N(C=O)Cc1cnc(C)nc1N`: “inactive”.
Next, `C[C@@H]1CC2C3CCC4=CC(=O)C=C[C@]4(C)[C@@]3(F)[C@@H](O)C[C@]2(C)[C@@]1(O)C(=O)COC(=O)c1cccc(S(=O)(=O)O)c1` (stereo not given in full): “inactive”.
On to `C[S+](C)CC[C@H](N)C(=O)O`, for which the Potency result was “inactive”.
As to `CCCCC(=O)OC1CCC2C3CCc4cc(O)ccc4C3CC[C@]12C` (stereo not given in full), the Potency result was “inactive”.
Next, `C=C[C@@]1(C)C[C@H](OC(=O)CSC(C)(C)CNC(=O)[C@@H](N)C(C)C)[C@@]2(C)C(C)CC[C@@]3(CCC(=O)[C@@H]32)[C@H](C)[C@H]1O` (stereo not given in full): 631 nM (active); `CN[C@H](C)CCC=C(C)C`: 398 nM (active); `N#C/C(=C1/SCC(c2ccccc2Cl)S1)n1ccnc1` (stereo not given): “inactive”.
As for `CCC(C(=O)C(C)C(O)C(C)CCc1ccc(C)c(O)c1C(=O)O)C1OC(CC)(C2CC[C@@](O)(CC)C(C)O2)CC1C` (stereo not given in full), the Potency is 1000 nM (active).
Next, `C[C@@H](O)[C@@H]1C(=O)N2C(C(=O)O)=C([C@H]3CCCO3)S[C@H]12`: “inactive”.
With `CC(CN1CC(=O)NC(=O)C1)N1CC(=O)NC(=O)C1` (stereo not given), the Potency entry was “inactive”.
For the molecule `Oc1cc2cc(CCN3CCN(c4nsc5ccccc45)CC3)c(Cl)cc2[nH]1`, the Potency entry was “inactive”.
